Each structure is given as a SMILES string. The panel holds about 83,000 compounds, 20% with a hit somewhere; the sample as a whole holds those more often.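 For each line, cells grew in 96-well plates with the test compound present at a single concentration for 48 hours.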 A number with no mark means an inactive call. The source made the active and inactive calls. The calls were made as follows: active = growth percent below 10; inactive = the rest.

19 compounds from PubChem BioAssay (NCI) can be followed below.

The assay relates to SK-MEL-2 melanoma. The experiment in a line: NCI-60 one-dose screen, 48 h (100 = growth as untreated, 0 = no growth, -100 = all killed). As to conditions: 10 µM unless noted.
`CCC(CCC(C)C1CCC2C3CC=C4CC(O)CCC4(C)C3CCC12C)C(C)C` (centres undefined) (tested in a mixture with another compound): the growth is 24.3%.
Take `Cc1nn(-c2ccc(Cl)cc2)c2nc3c(nc12)c(=O)oc1ccccc13`: the growth was 107%.
Then `Cc1cc(NC(=O)c2ccc(N)cc2)ccc1N=Nc1ccc2c(O)c(N=Nc3ccc(Cl)c(S(=O)(=O)O)c3)c(S(=O)(=O)O)cc2c1`, with 98.3%; and `CN(C)c1nc(-c2ccco2)n2nc(-c3ccco3)cc2n1`, with 122%; and `C[C@]12C[C@H](O)[C@H]3[C@@H](CCC4=CC(=O)CC[C@@]43C)[C@@H]1CC[C@@H]2C(=O)CO`, with 93.4%.
For `Cn1c(N)c(N=O)c(=O)[nH]c1=O`, the growth was 97.8%.
As for `Nc1nc(SCc2ccccc2Cl)c(-c2ccccc2)c(SCc2ccccc2Cl)n1`, the growth is 120%.
With `O=C(CSCC(=O)N/N=C/c1ccccc1O)N/N=C\c1ccccc1O`, the growth is 16.7%.
Under `O=C(O)C(=O)O` stands 88.3%; under `Cc1nn(-c2ccccc2)c2ncc3c(c12)C(=O)N(Cc1ccccc1)C3=O`, 113%; under `Cc1ccc(NC(=O)COC(=O)c2ccc(S(=O)(=O)N3CCCCCC3)cc2)cc1`, 144%.
Then `Cc1ccc2c(c1)C(=O)/C(=C/c1ncc([N+](=O)[O-])n1C)O2`, with -57.8% (active); and `CC1CC(C)/C(=N/NC(N)=O)C(C(O)CC2CCC(=O)NC2=O)C1` (centres undefined), with 33.8%; and `CCC(c1ccccc1)c1noc(CCN(CC)CC)n1` (centres undefined), with 19.4%.
For `O=C1Cc2cc(CCn3cncn3)c(Cl)cc2N1`, the growth was 71.3%.
Then `Cc1nn(-c2ccccc2)c2nc(Cl)c(/C=C/C(=O)c3ccccc3)c(-c3ccccc3)c12`, with 96.4%; and `COc1ccc(/C=C2\NC(=S)NC2=O)cc1`, with 109%.
Regarding `Cn1cc(-c2csc(-c3c[nH]c4ncccc34)n2)c2cc(F)cnc21`, the growth is 89.7%.
For `O=C1NC(=O)/C(=C\c2ccccc2)C2=C1CCCC2`, the growth was -74.2% (active).
